Assay outcomes (PubChem)
Hits are enriched below; roughly 15% of the tested compounds scored in any of these assays.
Sm TGR block – blocks Schistosoma mansoni thioredoxin glutathione reductase. Potency, µM (titrated, usually from 114 µM), most hits filed as inhibitors. purified TGR, DTNB reduction, TNB absorbance 405 nm. 360,000 tested, 3% active. Q962Y6; further: nearly all actives have a fitted effect of over 60% in size
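First, TGR (20 nM dispensed) and NADPH were mixed with compound. Second, a 15 min room-temperature incubation followed. Third, further NADPH and then DTNB were added to start the reaction. Finally, TNB absorbance was monitored kinetically.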
Pf growth 48h – P. falciparum growth inhibition at 48 hours (one generation); P. falciparum luciferase growth in erythrocytes, 48 h; Potency, µM (top dose mostly 28.7 µM), actives largely listed as inhibitors; 310,000 tested, 5.9% active; AID 504832
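Luciferase-expressing parasites in RBCs, 2% Hct / 0.1% parasitemia final; RPMI 1640 + 0.5% Albumax; 37 C, 5% CO2, one generation; luminescence read-out, lower signal = inhibition.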
HCV inh – HCV inhibition; Huh7.5.1 HCVcc-Cre infection, luciferase reporter, 44 h; Potency, µM (doses to about 41.8 µM), most hits filed as inhibitors; 340,000 tested, 3.4% active
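Infectious HCV cell culture screen: compound-treated cells (1,000/well, pre-plated 4 h) are infected with HCVcc-Cre at roughly 0.5 moi and grown 44 h. Infection is quantified by luciferase signal after 15 min substrate incubation at room temperature.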
Pf growth 96h – P. falciparum growth inhibition at 96 hour, primary screen for plastid delayed-death inhibitors. P. falciparum luciferase reporter growth, 96 h. Potency, µM (doses to about 28.7 µM), hits mostly inhibitors. 320,000 tested, 6.9% active
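Plates of compound plus infected erythrocytes (2% hematocrit, 0.05% parasitemia final) incubate 96 hours, 37 C, 5% CO2. Detection reagent added; reduced luminescence from the parasites' luciferase reporter flags inhibition.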
SARS PLP yeast – blocks SARS-CoV papain-like protease in a yeast assay; S. cerevisiae expressing SARS-CoV PLpro, growth rescue; Potency, µM (doses to about 32.9 µM), hits mostly activators; AID 485353; 330,000 tested, 0.19% active; calls by dose curve; further: nearly all actives have a fitted effect of over 55% in size
HCMV antiviral – blocks human cytomegalovirus replication; HFF cells, HCMV-luciferase reporter, 72 h; stronger effect = lower value; activity change, negative = inhibition, % at 57.5 µM; 410,000 tested, 4.5% active; in the data active means activity change below about -60%; inconclusive means no clear call, values can overlap the other calls; inactive means above about -39%
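Cell-based, HFFs, 1000 cells/well, 16 h 37C; cpds in DMSO + HCMV-luc, MOI 1 PFU/cell; 72 h 37C; OneGlo luminescence after 5 min RT; norm. to buffer vs Salinomycin 10uM.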
Large screens that a line does not name were inactive. Unless noted, the call rests on the fitted dose curve; in most records, active means well fitted curve in the direction sought with a large enough effect; inconclusive means small, poorly fitted or top-dose-only effect, or another doubt; inactive means no such curve, though single readings can be large; an effect the other way counts as inactive or inconclusive.

COc1cc(NC(=O)COc2ccccc2Cl)ccc1NC(=O)c1cccs1	HCV inh 1.12µM
N#Cc1cccc(-c2ccc3c(c2)COCC(=O)N3CCN2CCOCC2)c1	none (no result: Sm TGR block, Pf growth 48h, HCV inh, Pf growth 96h, SARS PLP yeast)
CC/C(C)=N\N=C\c1c(O)n(CC)c2cc(C3=NNC(=O)CC3)ccc12	Sm TGR block inconclusive, Pf growth 48h inconclusive, Pf growth 96h 10µM (no result: HCMV antiviral)
Cc1c(N)cc(S(=O)(=O)O)cc1NC(=O)c1cccc([N+](=O)[O-])c1	none (no result: Sm TGR block, Pf growth 48h, Pf growth 96h, SARS PLP yeast)
O=[N+]([O-])c1ccc(CN2CCN(c3ccccc3Cl)CC2)o1	none
O=C(CSc1nnc(-c2ccc(Cl)cc2)o1)N1CCOCC1	none
CCOC(=O)C1C(=O)CC(C)(O)C(C(=O)OCC)C1c1cccc(OC(F)(F)C(F)F)c1 (stereo not drawn)	Pf growth 48h 10µM, Pf growth 96h inconclusive
Cc1cc(Cl)ccc1OC(C)C(=O)Nc1ccc(C(=O)Nc2ccccc2C(=O)O)cc1 (stereo not drawn)	none
COc1cc(OC)cc(C(=O)N[C@H](C(=O)Nc2nc3ccc(S(C)(=O)=O)cc3s2)C(C)C)c1	Pf growth 48h 4.7µM, Pf growth 96h inconclusive
COc1ccc(C2=NN(C(=O)CSc3nc4ccccc4s3)C(c3ccc(OC)cc3)C2)cc1 (stereo not drawn)	Pf growth 48h 11.7µM, Pf growth 96h inconclusive
O=C(c1cnc2n(c1=O)CCS2)N1CCN(c2ccccc2Cl)CC1	none (no result: HCV inh, HCMV antiviral)
CCSc1ncc(Cl)c(C(=O)N(Cc2ccccc2)c2ccc(OC)cc2)n1	HCMV antiviral -75.4 (no result: Pf growth 48h, HCV inh, Pf growth 96h, SARS PLP yeast)
CC(=O)c1ccc(NC(=O)C(Cc2ccccc2)n2cccc2)cc1 (stereo not drawn)	none
Cc1ccc(-n2[nH]c(C)c(/C=N/c3ccccn3)c2=O)cc1	none
Cc1cccc(NC(=O)c2ccc(Cn3nc(N4CCN(c5ccccc5)CC4)ccc3=O)o2)c1C	HCMV antiviral -71.6 (no result: Pf growth 48h, HCV inh, Pf growth 96h, SARS PLP yeast)
Cc1ccccc1OCc1nnc(SCc2nc3ccccc3c(=O)[nH]2)n1C	none
O=C(CSc1ccc(Cl)cc1)NC(=O)c1ccccc1	HCV inh inconclusive
O=C(NCc1ccc(F)c(F)c1)c1ccc(-c2ccc(F)c(F)c2)c2ccoc12	none (no result: Sm TGR block, Pf growth 48h, HCV inh, Pf growth 96h, SARS PLP yeast)
c1ccc(Cn2nnc(CNc3ccccc3)c2-c2c(CNc3ccccc3)nnn2Cc2ccccc2)cc1	Pf growth 48h 2.6µM, Pf growth 96h 1.9µM (no result: HCMV antiviral)
Cc1oc(-c2cccc(Cl)c2)nc1Cn1c(SCc2ccccc2F)nc2ccncc21	none (no result: Pf growth 48h, HCV inh, Pf growth 96h, SARS PLP yeast)
CCOC(=O)C1=C(C)N=C2SC(C)C(=O)N2C1c1ccc(C(=O)OC)cc1 (stereo not drawn)	Pf growth 96h 3.7µM
CC(C)CNC(=O)c1ccccc1Oc1ccccc1	Pf growth 96h 15µM (no result: Pf growth 48h)
NC1=NC(S)C2N=CN=C2N1 (stereo not drawn)	Pf growth 48h inconclusive, Pf growth 96h 7.6µM (no result: Sm TGR block, HCV inh, SARS PLP yeast, HCMV antiviral)
CCN(CC)CCCN(Cc1cc2cc3c(cc2[nH]c1=O)OCO3)C(=S)Nc1ccc(OC)cc1	Pf growth 48h inconclusive
CCCN1Cc2cccc(C(=O)Nc3ccc(C(C)=O)cc3)c2C1=O	none (no result: Pf growth 48h, HCV inh, Pf growth 96h, SARS PLP yeast)
COc1ccc(Cn2nnnc2C(c2ccccc2Cl)N2CCN(C)CC2)cc1 (stereo not drawn)	HCMV antiviral -63.5
COc1cc(/C=N/NC(=O)c2cccnc2)ccc1OCC(=O)Nc1c(C)cc(C)cc1C	none
COc1ccccc1OCC(=O)Nc1ccc(O)cc1C(=O)O	none (no result: Pf growth 48h)
COC(=O)c1sccc1NC(=O)c1ccc(OC)cc1OC	none
CC(C)C(=O)N1CCN(c2ccccc2NC(=O)Cc2ccc(Cl)cc2)CC1	Pf growth 48h 13µM, HCV inh inconclusive
CCOC(=O)c1cc2c(=Cc3ccc(N(C)C)cc3)c3ccccc3n2[n+]1C	HCV inh inconclusive, HCMV antiviral -88 (no result: Sm TGR block, Pf growth 48h, Pf growth 96h, SARS PLP yeast)
O=C(CC(=O)Nc1ccccc1[N+](=O)[O-])Nc1ccccc1[N+](=O)[O-]	Sm TGR block 89µM, HCMV antiviral -65
CCCc1cc(C(=O)Nc2ccc(CC)cc2)no1	Pf growth 96h inconclusive
O=C(CSc1ccc2c(c1)OCCO2)NCc1ccco1	Sm TGR block 20µM
CCN1CCN(Cc2ccc(C(=O)Nc3ccc(C)c(NCc4cnc(NC(=O)OC)cn4)c3)cc2C(F)(F)F)CC1	Pf growth 48h inconclusive, HCV inh inconclusive, Pf growth 96h 0.37µM
Cc1ccc(S(=O)(=O)N(C)c2ccc(C(=O)NCC(c3cccs3)N3CCOCC3)cc2)cc1 (stereo not drawn)	Pf growth 48h inconclusive, Pf growth 96h 10.4µM (no result: HCV inh)
CCOC(=O)[C@]12CCC=C1N(Cc1ccc(Cl)cc1Cl)C(=O)[C@H](CC(=O)NCCCOC)C2	none (no result: Sm TGR block, Pf growth 48h, HCV inh, Pf growth 96h, SARS PLP yeast)
C#CCOCCOCCOCCNc1nc(N2CCN(C(=O)Cn3cc(CC(C)O)nn3)CC2)nc(N2CCN(C(=O)[C@H](C)n3cc(CCCN=C(N)N)nn3)CC2)n1 (stereo partly drawn)	Pf growth 96h 11.7µM (no result: HCMV antiviral)
O=C(c1ccccc1Cl)N1CCCC(c2nc3c(nnn3Cc3ccccc3)c(=O)[nH]2)C1 (stereo not drawn)	none (no result: Pf growth 48h)
C#CCOCCOCCOCCNc1nc(N2CCN(C(=O)[C@H](C(C)C)n3cc(CCO)nn3)CC2)nc(N2CCN(C(=O)[C@H]([C@@H](C)CC)n3cc(CCCCN)nn3)CC2)n1	Pf growth 48h inconclusive, Pf growth 96h inconclusive
COc1ccc(C(=O)c2ccc(OC)c(Br)c2)cc1Br	Sm TGR block 10µM, Pf growth 96h inconclusive
Cc1ccc(S(=O)(=O)Nc2cc(C(=O)NCCN(C)C)ccc2N2CCCCC2)cc1	Pf growth 48h 9.28µM, HCV inh inconclusive, Pf growth 96h inconclusive
Cc1ccc(CNC(=O)CSc2nc3ccsc3c(=O)n2-c2ccc(C(=O)O)cc2)cc1	none (no result: Pf growth 48h, HCV inh, Pf growth 96h, SARS PLP yeast)
CC1CCc2c(sc(NC(=O)c3cc(-c4ccc(F)cc4)on3)c2C(N)=O)C1 (stereo not drawn)	none (no result: Pf growth 48h, HCV inh, Pf growth 96h, SARS PLP yeast)
COc1ccc(Cn2nnnc2C(c2ccccc2OC)N2CCC(C(N)=O)CC2)cc1 (stereo not drawn)	Pf growth 96h inconclusive
CCOC(=O)c1cc(-c2ccccc2)sc1NC(=O)CC(C)C	Pf growth 48h inconclusive, Pf growth 96h 7.4µM
Cc1[nH]c2ccccc2c1N=Nc1ccccc1C(=O)O	Pf growth 48h inconclusive, Pf growth 96h 10µM
Cn1nnnc1SCC(=O)N1c2ccccc2Sc2ccccc21	Pf growth 96h inconclusive
CC1=CC(C)(C)Nc2ccc(OC(=O)CN3C(=O)c4ccccc4C3=O)cc21	Pf growth 48h 15µM, HCV inh 25µM, HCMV antiviral -100
C/C(=N\NC(=S)NCc1ccccc1)c1ccc(Br)cc1	Pf growth 48h inconclusive, HCV inh inconclusive, Pf growth 96h inconclusive
